Experimental data published in PubChem BioAssay AID1159580 (chemical genetic matrix, 2015).
Values joined by “and” are separate entries in the source; they are usually repeats but may differ in a detail not shown here. Equal values may be shown once. Among all 5,500 compounds or so, about 2,000 (36%) were called active. About 18% were inconclusive and are not listed. Cut-off read from the data, not from the text of the source: active = normalized growth mostly below about 0.91 (no sharp cut-off); inconclusive = no clear call, values can overlap the other calls; inactive = mostly above about 0.92. The list shows a part of the results.

Assay: chemical genetic growth profiling, strain panel (AID 1159580);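 note: tested at 20 µM; growth read once vehicle control cultures reached saturation at 30 °C; 1 = growth at the plate median or of vehicle wells; lower values mean less growth of the strain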
Conditions: S. cerevisiae deletion strains, growth OD

Measured: normalized growth

CC(C(=O)O)c1ccc(C(=O)c2cccs2)cc1 (configuration not stated)
inactive: locus YAL021C, strain ccr4, stronger effect = lower value 1.02 | locus YAL026C, strain drs2, stronger effect = lower value 1.01 | locus YAL030W, strain snc1, stronger effect = lower value 1 | locus YBL061C, strain skt5, stronger effect = lower value 1 | locus YBR009C, strain hhf1, stronger effect = lower value 1.01 | locus YBR021W, strain FUR4, stronger effect = lower value 0.987 | locus YBR023C, strain chs3, stronger effect = lower value 0.995 | locus YBR171W, strain sec66, stronger effect = lower value 0.985 | locus YBR229C, strain ROT2, stronger effect = lower value 1.01 | locus YBR231C, strain swc5, stronger effect = lower value 1 | locus YBR279W, strain paf1, stronger effect = lower value 0.996 | locus YCL011C, strain gbp2, stronger effect = lower value 1.01 | locus YCL016C, strain dcc1, stronger effect = lower value 0.998 | locus YCL029C, strain bik1, stronger effect = lower value 1.01 | locus YCL061C, strain MRC1, stronger effect = lower value 1.01 | locus YCL069W, strain vba3, stronger effect = lower value 0.997 | locus YCR088W, strain abp1, stronger effect = lower value 0.996 | locus YDL005C, strain med2, stronger effect = lower value 0.995 | locus YDL035C, strain GPR1, stronger effect = lower value 1.01 | locus YDL040C, strain nat1, stronger effect = lower value 0.998 | locus YDL074C, strain BRE1, stronger effect = lower value 1 | locus YDL101C, strain DUN1, stronger effect = lower value 1.01 | locus YDL134C, strain PPH21, stronger effect = lower value 1 | locus YDL185W, strain tfp1, stronger effect = lower value 0.999 | locus YDL192W, strain arf1, stronger effect = lower value 1.01 | locus YDR001C, strain nth1, stronger effect = lower value 0.993 | locus YDR069C, strain doa4, stronger effect = lower value 0.994 | locus YDR101C, strain arx1, stronger effect = lower value 1 | locus YDR137W, strain rgp1, stronger effect = lower value 0.963 | locus YDR159W, strain sac3, stronger effect = lower value 0.991 | locus YDR162C, strain NBP2, stronger effect = lower value 1.01 | locus YDR195W, strain ref2 0.976 | locus YDR297W, strain sur2, stronger effect = lower value 0.999 | locus YDR318W, strain mcm21, stronger effect = lower value 1.02 | locus YDR334W, strain swr1, stronger effect = lower value 0.989 | locus YDR335W, strain msn5, stronger effect = lower value 1.01 | locus YDR388W, stronger effect = lower value 1.02 | locus YDR392W, strain spt3, stronger effect = lower value 1.03 | locus YDR502C, strain sam2, stronger effect = lower value 1.03 | locus YEL003W, strain gim4, stronger effect = lower value 0.987 | locus YEL037C, strain rad23, stronger effect = lower value 1 | locus YEL061C, strain CIN8 (second series), stronger effect = lower value 1 | locus YEL061C, strain CIN8, stronger effect = lower value 1 | locus YER015W, strain faa2, stronger effect = lower value 0.989 | locus YER016W, strain bim1, stronger effect = lower value 1.02 | locus YER110C, stronger effect = lower value 1.02 | locus YER111C, strain swi4, stronger effect = lower value 0.985 | locus YER155C, strain BEM2 (second series), stronger effect = lower value 1 | locus YER155C, strain BEM2, stronger effect = lower value 0.992 | locus YER167W, strain BCK2, stronger effect = lower value 1 | locus YFR010W, strain ubp6, stronger effect = lower value 0.991 | locus YGL078C, strain dbp3, stronger effect = lower value 1.01 | locus YGL086W, strain mad1, stronger effect = lower value 1 | locus YGL167C, strain pmr1, stronger effect = lower value 0.994 | locus YGL173C, strain kem1, stronger effect = lower value 0.993 | locus YGL227W, strain vid30, stronger effect = lower value 0.99 | locus YGL240W, strain doc1, stronger effect = lower value 1 | locus YGL248W, strain PDE1, stronger effect = lower value 1.01 | locus YGL253W, strain hxk2, stronger effect = lower value 1.01 | locus YGR135W, strain pre9, stronger effect = lower value 1.01 | locus YGR252W, strain gcn5, stronger effect = lower value 1 | locus YHR013C, strain ard1, stronger effect = lower value 0.989 | locus YHR027C, strain rpn1, stronger effect = lower value 1.01 | locus YHR030C, strain SLT2, stronger effect = lower value 0.998 and 1 | locus YHR079C, strain IRE1 (second series), stronger effect = lower value 1.01 | locus YHR079C, strain IRE1, stronger effect = lower value 0.999 | locus YHR094C, strain hxt1, stronger effect = lower value 1.01 | locus YHR129C, strain ARP1, stronger effect = lower value 1 | locus YHR142W, strain chs7, stronger effect = lower value 0.995 | locus YHR200W, strain rpn10, stronger effect = lower value 1.01 | locus YIL066C, strain RNR3, stronger effect = lower value 1.01 | locus YIL073C, strain SPO22, stronger effect = lower value 1.07 | locus YIL125W, strain kgd1, stronger effect = lower value 1.01 | locus YIR030C, strain dcg1, stronger effect = lower value 1.01 | locus YJL092W, strain hpr5, stronger effect = lower value 0.996 | locus YJL095W, strain BCK1 (second series), stronger effect = lower value 1 | locus YJL095W, strain BCK1, stronger effect = lower value 1 and 0.971 | locus YJL115W, strain asf1, stronger effect = lower value 0.995 | locus YJL129C, strain trk1, stronger effect = lower value 0.982 | locus YJL134W, strain LCB3, stronger effect = lower value 1 | locus YJL154C, strain vps35, stronger effect = lower value 0.99 | locus YJL164C, strain tpk1, stronger effect = lower value 1.03 | locus YJL166W, strain qcr8, stronger effect = lower value 0.99 | locus YJL168C, strain set2, stronger effect = lower value 1.01 | locus YJL187C, strain SWE1 (second series), stronger effect = lower value 1.01 | locus YJR043C, strain POL32, stronger effect = lower value 0.982 | locus YJR066W, strain TOR1, stronger effect = lower value 0.952
